According to PubChem BioAssay (EPA / NIEHS):
Several values for one entry are separate records, joined by “and”; a condition that tells them apart may be missing. Identical values can stand only once. Some compounds were tested as several samples or in several runs, with calls that do not always agree. Activity calls are given as the source filed them. Rule for the calls: active = hit-call score of the fitted dose curve at least 0.9, where 1 is the maximum; inactive = score below 0.9.

Molecular target: Aryl hydrocarbon receptor (Homo sapiens) (UniProt P35869)
Sequence (P35869 whole entry, looked up): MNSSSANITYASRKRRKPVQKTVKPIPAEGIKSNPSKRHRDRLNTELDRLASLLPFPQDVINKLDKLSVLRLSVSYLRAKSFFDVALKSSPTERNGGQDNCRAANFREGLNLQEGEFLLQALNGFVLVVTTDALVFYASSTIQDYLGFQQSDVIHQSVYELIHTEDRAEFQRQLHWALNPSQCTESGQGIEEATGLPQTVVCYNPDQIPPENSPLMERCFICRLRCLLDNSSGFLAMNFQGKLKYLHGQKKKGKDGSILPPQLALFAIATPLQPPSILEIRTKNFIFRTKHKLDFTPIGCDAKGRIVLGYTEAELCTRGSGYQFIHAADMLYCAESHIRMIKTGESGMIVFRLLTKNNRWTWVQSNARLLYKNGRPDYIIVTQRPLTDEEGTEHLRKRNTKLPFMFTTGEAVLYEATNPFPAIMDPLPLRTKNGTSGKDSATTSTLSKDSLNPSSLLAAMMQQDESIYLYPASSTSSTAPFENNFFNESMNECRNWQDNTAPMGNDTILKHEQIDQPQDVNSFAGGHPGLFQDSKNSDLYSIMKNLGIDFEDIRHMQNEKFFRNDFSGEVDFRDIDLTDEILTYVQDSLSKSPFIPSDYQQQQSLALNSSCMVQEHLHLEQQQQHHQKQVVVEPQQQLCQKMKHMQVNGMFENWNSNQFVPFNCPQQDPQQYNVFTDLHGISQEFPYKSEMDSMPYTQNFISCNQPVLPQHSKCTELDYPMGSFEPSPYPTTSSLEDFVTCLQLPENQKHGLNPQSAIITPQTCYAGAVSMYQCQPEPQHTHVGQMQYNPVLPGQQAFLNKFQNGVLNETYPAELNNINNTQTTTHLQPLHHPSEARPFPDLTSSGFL
Assay: ATG_Ahr_CIS: Attagene CIS-FACTORIAL HepG2 Assay for human Aryl Hydrocarbon Receptor (Ahr) (AID 2282930)
Conditions: HepG2 AhR cis-factorial reporter transcription; actives raise or lower the signal
Method: ATG_CIS is a cell-based, multiplexed-readout assay that uses HepG2, a human liver cell line, with measurements taken at 24 hours after chemical dosing in a 24-well plate.ATG_Ahr_CIS is one of 52 assay component(s) measured or calculated from the ATG_CIS assay. It is designed to make measurements of mRNA induction, a form of inducible reporter, as detected with fluorescence intensity signals by Reverse transcription polymerase chain reaction (RT-PCR) and Capillary electrophoresis technology.Data from the assay component ATG_Ahr_CIS was analyzed into 1 assay endpoint. This assay endpoint, ATG_Ahr_CIS, was analyzed with bidirectional fitting relative to DMSO as the negative control and baseline of activity. Using a type of inducible reporter, measures of mRNA for gain or loss-of-signal activity can be used to understand the reporter gene at the transcription factor-level as they relate to the gene AHR. Furthermore, this assay endpoint can be referred to as a primary readout, because this assay has produced multiple assay endpoints where this one serves a reporter gene function. To generalize the intended target to other relatable targets, this assay endpoint is annotated to the dna binding intended target family, where the subfamily is basic helix-loop-helix protein.
Human liver HepG2 cells are transiently transfected with multiple reporter transcription units (MRTUs) in 6-well plates using FuGene 6 reagent (Roche; 3 ml FuGene/1 mg DNA). The MRTU constructs are regulated by a cis-regulating element (promoter). […] A major difference between the CIS and TRANS system is that in CIS activities of endogenous TFs are measured, whereas the TRANS assay evaluates changes in activities of exogenous, chimeric NR-Gal4 proteins. […] At the end of 24 hour incubation, total RNA was isolated using TriZol reagent (Invitrogen). The isolated RNA is then reverse-transcribed using oligo(dT) primer and Mo-MLV reverse transcriptase (Invitrogen) with DNAse I (Ambion) treatment for 30 min. The one-tenth of the produced cDNA was amplified by PCR using Taq DNA polymerase (Invitrogen) and two reporter sequence-specific primers. The PCR products were fluorescently labeled by primer extension with 6-arboxyfluorescein (6-FAM) 5'-labeled reporter sequence-specific primer (2 min at 95 C, 20 s at 68 C and 10 min at 72 C) and these products were digested with 5U of HpaI (New England Biolabs) for 2h at 37 C. […] The raw capillary electrophoresis data was processed using Attagraph software (Attagene).

| Compound | outcome | AC50 |
| --- | --- | --- |
| CN(C)C(=O)NC1(c2ccccc2)CCN(CC[C@@]2(c3ccc(F)c(F)c3)CN(C(=O)c3ccccc3)CCO2)CC1 | inactive | – |
| Nc1nc(Cl)nc2c1ncn2[C@H]1C[C@H](O)[C@@H](CO)O1 | inactive | – |
| Cn1cnc2c1c(=O)[nH]c(=O)n2C | inactive | – |
| CC1(C)C(=O)NC(=O)N1CO | inactive | – |
| CCCCCCCCCCCCCCOS(=O)(=O)O | inactive | – |
| CC(N)=O | inactive | 29 µM (active) |
| CCCCCCC(C=O)=Cc1ccccc1 | – | 37.4 µM (active) and 60 µM (active) |
| NC(=Nc1ccccc1)Nc1ccccc1 | – | 13.1 µM (active) |
| CC(=O)OC1CC(C)OC(C)O1 (stereo not given) | inactive | – |
| Nc1nc(=S)c2[nH]cnc2[nH]1 | – | 66.3 µM (active) |
| NC1CCCCC1 | inactive | – |
| CC(=O)O[C@]1(C(C)=O)CC[C@H]2[C@@H]3C=C(Cl)C4=CC(=O)[C@@H]5C[C@@H]5[C@]4(C)[C@H]3CC[C@@]21C | inactive | 150 µM (active) and 158 µM (active) |
| C#CC(O)C(CC)CCCC (stereo not given) | inactive | – |
| CS(=O)(=O)c1ccc([C@@H](C[C@H]2CCC(=O)C2)C(=O)Nc2cnccn2)cc1Cl | inactive | – |
| O=C1NC(=O)C(c2ccccc2)(c2ccccc2)N1 | – | 59.3 µM (active) |
| O=C(N[C@@H](c1ccccc1)[C@@H]1CCCCN1)c1cccc(C(F)(F)F)c1Cl | inactive | – |
| COc1ccc(C(=O)Nc2nc3ccccc3c(NCc3ccccc3)c2C#N)cc1 | – | 0.421 µM (active) |
| O=C1c2c(O)cccc2Cc2cccc(O)c21 | – | 61.7 µM (active) |
| NCCOCCOCCN | inactive | – |

| Compound | outcome | AC50 |
| --- | --- | --- |
| Cc1ccc(-c2cc(C(F)(F)F)nn2-c2ccc(S(N)(=O)=O)cc2)cc1 | inactive | – |
| Cc1cc(SC2=C(O)C[C@@](CCc3ccc(N)cc3)(C(C)C)OC2=O)c(C(C)(C)C)cc1CO | inactive | – |
| COC(=O)[C@H]1[C@H]2C[C@@H]3c4[nH]c5cc(OC)ccc5c4CCN3C[C@H]2C[C@@H](OC(=O)c2cc(OC)c(OC)c(OC)c2)[C@@H]1OC | – | 12.5 µM (active) |
| COc1ccc(OC(F)(F)F)cc1CN[C@H]1CCCN[C@H]1c1ccccc1 | inactive | – |
| C/C=C/c1ccc(OC)cc1 | inactive | – |
| O=C1CCCCC1 | inactive | – |
| CCN(CC)CCOc1ccc(C(=C(Cl)c2ccccc2)c2ccccc2)cc1 | inactive | 9.35 µM (active) |
| CCCC[C@H]1CN(CC2CCOCC2)C(=O)OC12CCN(C1(C)CCN(C(=O)c3c(C)ncnc3C)CC1)CC2 | inactive | – |
| O=C1O[C@H]([C@H](O)CO)C(O)=C1O | inactive | – |
| CC(C)COC(=O)CCCCC(=O)OCC(C)C | inactive | – |
| CSc1ccc(Oc2ccc(S(N)(=O)=O)cc2CN(C)C)cc1C | inactive | – |
| C/C=C/C=C/C(=O)O | inactive | – |
| Cc1ccc(C(C)(C)C)c(O)c1 | inactive | – |
| CCCCc1nc2cccnc2n1Cc1ccc(-c2ccccc2-c2nnn[nH]2)cc1 | inactive | – |
| C=CCc1ccc(OC)c(OC)c1 | inactive | – |
| CCCCCCC(CCCCCCCCCCC(=O)OCC(COC(C)=O)OC(C)=O)OC(C)=O (stereo not given) | inactive | – |
| CC(C)OC(=O)C(C)(C)Oc1ccc(C(=O)c2ccc(Cl)cc2)cc1 | inactive | – |
| C=CCCCCCCCCCCCC | inactive | – |
